Measurements reported in PubChem BioAssay (NCI).
About 83,000 compounds went through this panel and 20% of them were active in at least one assay; those are over-represented in the sample as a whole.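 The endpoint reported here, percent growth, reads 100 for growth as untreated, 0 for no net growth and -100 for all cells dead.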 Values without a mark were called inactive. The source made the active and inactive calls. Rule for the calls: active = growth percent below 10; inactive = the rest.

These compounds were tested on HL-60(TB) leukemia (assay: NCI-60 one-dose screen, 48 h (100 = growth as untreated, 0 = no growth, -100 = all killed)). Conditions: 10 µM unless noted.

| SMILES | growth |
| --- | --- |
| CCOc1c(Br)cc(C2C(C(=O)OC)=CN(C)C=C2C(=O)OC)cc1OC | 35.5% |
| Cc1oc2c(C)c3oc(=O)cc(C)c3cc2c1CCl | 70.8% |
| COc1ccccc1-n1c(-c2csc(NC(C)=O)n2)n[nH]c1=S | 96.6% |
| COc1cccc(-c2nn(-c3ccccc3)cc2-c2ccnc(N3CCOCC3)c2)c1 | 44.9% |
| CCN(CC)C(=O)CCCCCn1c2ccccc2c2c3c(c4c5ccccc5[nH]c4c21)C(=O)N(O)C3=O | 21.8% |
| CCCCNC(=O)Oc1ccc(/C(=C(/C)Cc2ccc(OC)cc2)c2ccc(OCCN3CCCCCC3)cc2)cc1 | 33.9% |
| COc1ccc(CCN2CCCn3c2nc2ccccc2c3=O)cc1 | -5.2% (active) |
| COc1ccc(/C(=C2\O[C@@H]([C@H]3COC(C)(C)O3)[C@H]3OC(C)(C)O[C@@H]23)c2cc(OC)c(OC)c(OC)c2)cc1O | 20.7% |
| O=S(=O)(Cc1ccccc1)c1nc2ccccc2s1 | 16.9% |
| COC(=O)C(=Cc1ccccc1[N+](=O)[O-])C(=O)OC | -48% (active) |
| CCOC(=O)CC1CSC(c2cccc(Cl)c2)=N1 (stereo not given) | 98.8% |
| COc1ccc2c(N)ncc(C#Cc3cc(C(=O)Nc4ccc(CN5CCN(C)CC5)c(C(F)(F)F)c4)cnc3C)c2c1 | 43.9% |
| COc1ccc(-c2nn3c(-c4cc(F)c(Cl)cc4Cl)nnc3s2)cc1 | -1.09% (active) |
| COc1cc2c(cc1OC)C(=O)OC2 | 156% |
| Cc1ccc2c(c1)C(=O)/C(=C/c1cccc(OCC(=O)c3ccc(Cl)cc3)c1)CS2 | 43.1% |
